# Bioassay records as filed in PubChem BioAssay.
# A selection: hits, their analogues and other compounds. The true share with any hit is near 2%.
# CHT allo act – allosterically activates the human high affinity choline transporter; B-score at 10 µM; CHT-expressing cells, membrane potential dye, choline EC20; active compounds read high; LV-AA mutant CHT in HEK293 cells; hit rate 0.49% among 310,000; Q9GZV3;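 active = initial fluorescence not abnormally high and integrated response B-score, plate-corrected, over 3 SD above library mean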
# Target sequence (Q9GZV3 whole entry, looked up): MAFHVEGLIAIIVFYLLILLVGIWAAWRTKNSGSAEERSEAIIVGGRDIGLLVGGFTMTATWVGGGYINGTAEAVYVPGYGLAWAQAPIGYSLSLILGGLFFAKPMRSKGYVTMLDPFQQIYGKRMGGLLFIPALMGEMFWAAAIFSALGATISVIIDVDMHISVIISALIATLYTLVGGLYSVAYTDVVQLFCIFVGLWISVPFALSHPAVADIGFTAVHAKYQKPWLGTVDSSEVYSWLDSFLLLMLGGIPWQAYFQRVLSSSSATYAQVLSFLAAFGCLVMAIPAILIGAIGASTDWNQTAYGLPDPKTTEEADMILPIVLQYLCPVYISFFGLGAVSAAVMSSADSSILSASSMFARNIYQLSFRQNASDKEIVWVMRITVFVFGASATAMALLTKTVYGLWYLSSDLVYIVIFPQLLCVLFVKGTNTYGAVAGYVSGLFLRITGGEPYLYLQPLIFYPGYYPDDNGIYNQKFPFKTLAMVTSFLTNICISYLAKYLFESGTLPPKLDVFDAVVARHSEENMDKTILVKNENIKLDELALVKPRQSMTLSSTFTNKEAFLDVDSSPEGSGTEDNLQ
# H9c2 TAG inh – inhibitors of triacylglycerol accumulation; hit rate 0.66% among 230,000; H9c2 cells, Nile Red lipid (TAG) fluorescence; cells loaded with 200 µM oleic acid; inhibition, % at 12.5 µM; AID 651582;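 active = pattern-corrected inhibition of lipid staining of at least 50% with the nuclear-stain viability signal not falling by more than 50%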;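 also: 0% = DMSO wells and 100% = triacsin C control wells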
# Kir21 block – Kir2.1 (mouse) channel inhibition. B-score at 10 µM. HEK293-Kir2.1, FluxOR thallium flux fluorescence; active compounds read low. P35561. hit rate 0.85% among 310,000;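 active = fluorescence ratio B-score at or below minus 3 SD of library scores, with starting-brightness B-score within 2 SD, cut at about -4.2 in these data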;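 also: channel flux triggered by added potassium and thallium sulfate stimulus; B-score of peak minus minimum fluorescence over baseline after thallium stimulus; more negative B-score means stronger Kir2.1 block with less thallium influx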
# CHT block – human CHT choline transport inhibition; hit rate 0.86% among 310,000; CHT-expressing cells, membrane potential dye, choline response; active compounds read low; B-score at 10 µM;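 active = B-score over 3 SD under the library average, and starting fluorescence ratio not unusually high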;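 also: choline stimulus applied at its EC90 after an EC20 pre-addition; B-score computed on integrated fluorescence ratio after choline addition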
# CHT inh conf – confirmation of human choline transporter CHT inhibitors. shares compounds with CHT block. CHT-expressing cells, choline membrane potential dye; LV-to-AA substituted CHT, HEK293 cells. CHT activity remaining % of control (active compounds read low), % at 10 µM. hit rate 70% among 2,400. AID 493221;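 active = choline transporter activity left, mean of duplicates at 10 µM, below buffer-only control mean minus 3 SD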;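 also: depolarization triggered by choline at its EC90 following an EC20 pre-addition; 0% = hemicholinium-3 full block and 100% = buffer-only control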
# HEK293 MPD ctr – counter-screen for CHT inhibitors: effect in parental HEK293 cells; shares compounds with CHT block; membrane potential ratio readout (active if shifted either direction beyond buffer ±3SD; no single direction) at 10 µM; hit rate 4% among 2,400; membrane potential dye, choline response; active = decrease or increase beyond buffer ±3SD; AID 493222;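 also: parental cells lack the transporter so any hit is non-specific; ratio is peak minus trough fluorescence over baseline after EC90 choline challenge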
# The depositor's hits bear a star; i = inactive; / = no result given.
SMILES,CHT allo act,H9c2 TAG inh,Kir21 block,CHT block,CHT inh conf,HEK293 MPD ctr
CC1CCC(NC(=O)c2ccc(CS(=O)(=O)Cc3ccccc3F)o2)CC1 (stereo unspecified),i,/,0.01,-5.37*,41.0%*,i
Cc1ccc(C(=O)CCC(=O)NC2CCCC(C)C2C)cc1 (stereo unspecified),i,7.6,1.75,-5.22*,58.3%*,i
Oc1ccc(-c2n[nH]c(C(F)(F)F)c2-c2ccccc2)c(O)c1,i,/,-2.55,-5.21*,62.4%*,i
COc1cc(N(C)C)c([N+](=O)[O-])cc1C(=O)NC(C)CNc1ccc([N+](=O)[O-])cc1Cl (stereo unspecified),i,/,-1.03,-5.63*,i,i
CC1CCC(NC(=O)c2ccc(NC(=O)CC3SC(N4CCCC4)=NC3=O)cc2)CC1 (stereo unspecified),i,14.9,0.32,-10.9*,11.2%*,i
COc1ccccc1-c1cn(C(C)(C)C)nc1C,i,/,-0.99,i,/,/
COc1cc(/C=N/O)cc(Br)c1OCc1ccc(Cl)cc1,i,-80.9,0.68,i,/,/
CN(C)c1ccc(/C=N/NC(=O)c2ccc(CN3CCOCC3)cc2)cc1Br,i,/,0.82,i,/,/
O=c1cc(-c2ccccc2)nc2c(-c3ccccc3)c(C(F)(F)F)[nH]n12,i,1.1,-0.04,-5.73*,68.8%*,i
CCOC(=O)c1c(N)ssc1=S,i,/,-1.11,-11.5*,17.0%*,i
COc1ccc(/C=C2\N=C(c3ccccc3)N(c3ccc(C(=O)O)cc3)C2=O)cc1OC,i,-1.7,-0.04,-6.91*,46.8%*,i
COc1ccccc1Nc1nnc(SCC2CCCCO2)s1 (stereo unspecified),i,-14.3,-1.24,-6.34*,57.3%*,i
CCOC(=O)c1cn(CC)c2cc(N3CCN(C)CC3)c(F)cc2c1=O,i,/,0.64,i,/,/
CCNc1cc(Cl)nc(SC)n1,i,1.4,0.94,-13.6*,-6.5%*,i
O=[N+]([O-])c1ccc(Nc2ccccc2)c2nonc12,i,/,0.68,-5.98*,46.6%*,i
COCCCNC(=O)CCc1ccccc1,i,-12.3,-0.01,i,/,/
Cc1cc(C)c2cc(C=O)c(Cl)nc2c1,i,/,-0.35,-6.14*,i,i
Cc1ccccc1C(=O)NNC(=S)NC(=O)COc1ccccc1,i,/,0.74,-7.99*,33.3%*,i
CCOCCCN(C)C1CCN(C(=O)c2oc3ccccc3c2NC(=O)c2ccc(F)cc2)CC1,i,/,-0.43,-9.02*,20.6%*,i
CCN(CC)C(=O)C1=C(C)N(CCC2=CCCCC2)C(=O)C(CC(=O)NCCCN(C)C)C1 (stereo unspecified),/,1.1,/,/,/,/
CNS(=O)(=O)c1ccc(C(=O)NCC(=O)NCCC(c2ccccc2)c2ccccc2)cc1,/,15.2,/,/,/,/
CC/C(=C(/CC)c1ccc(O)cc1)c1ccc(O)cc1,i,8.1,-0.36,-7.43*,55.2%*,i
COC(=O)c1ccc(OC(=O)CS(=O)c2ccccc2[N+](=O)[O-])cc1 (stereo unspecified),i,/,0.52,i,/,/
CCOC(=O)c1ccccc1N/C=C/C(=O)c1cccs1,i,/,0,-8.51*,41.5%*,i
C=CCn1c(NCc2ccc3c(c2)OCO3)nc2ccccc21,i,/,-3.18,i,/,/
SMILES,CHT allo act,H9c2 TAG inh,Kir21 block,CHT block,CHT inh conf,HEK293 MPD ctr
CCOc1ncccc1C(=O)Nc1ccc(S(=O)(=O)Nc2cc(C)nc(C)n2)cc1,/,1.3,/,/,/,/
C#CC[N+]1(CC#Cc2ccccc2)CCCCC1,i,-14.5,-1,-9.64*,i,i
Cc1cc(C)c(S(=O)(=O)/N=C2\C=C(Nc3ccc(C(=O)O)cc3)C(=O)c3ccccc32)c(C)c1,i,/,0.62,-5.59*,24.6%*,i
COc1ccc2c(c1OC)C(=O)N1C2SC[C@H]1C(=O)NC1CCCCC1 (stereo partly specified),i,/,-0.57,i,/,/
COc1ccc(S(=O)(=O)N2CCN(CCc3ccccc3)CC2)c(OC)c1,i,-17.6,0.09,-5.46*,48.4%*,i
CC1CCCCC1NC(=O)CCn1ccc2cc(S(=O)(=O)N3CCCC3)ccc21 (stereo unspecified),i,/,0.49,-6.15*,40.8%*,i
COc1cc(OC)c2c(-c3cccc(-c4ccc(N(C)C)cc4)c3)cc(=O)oc2c1,/,-51.2,/,/,/,/
CCN(CC)CCCNC(=O)c1cn(CC)c2ccc(S(=O)(=O)N(C)C3CCCCC3)cc2c1=O,i,/,0,-5.73*,60.7%*,i
O=C(CN1C(=O)NC(CCc2ccccc2)C1=O)Nc1cccc(Br)c1 (stereo unspecified),/,-14.4,/,/,/,/
CCN(Cc1ccccc1)C(=O)c1cc(S(=O)(=O)N2CCOCC2)cn1C,i,1.4,-0.29,i,/,/
CC1CCC2(CC1)NC(=O)N(CC(=O)Nc1cc(S(=O)(=O)N3CCCC3)ccc1Cl)C2=O (stereo unspecified),/,1.7,/,/,/,/
CCCOc1ccc(C(=O)NNC(=S)NC(=O)c2ccccc2)cc1,i,/,0.88,-6.58*,55.1%*,i
COc1cc(OC)c(NS(=O)(=O)c2cc(C(=O)OCC(=O)NCC3CCCO3)ccc2OC)cc1Cl (stereo unspecified),i,6.1,0,i,/,/
CC1CCC(NC(=O)Cn2c3c(c(-c4ccccc4Cl)cc2=O)CCC3)CC1 (stereo unspecified),i,-0.9,-2.73,-6.81*,45.6%*,i
CC12CCC(C(=O)NCc3ccccc3)(OC1=O)C2(C)C (stereo unspecified),i,6.1,-0.78,i,/,/
O=c1cc(CSc2nc3cc(Cl)ccc3o2)nc2sccn12,i,-13.3,-2,-5.35*,50.6%*,i
COc1ccc(CCc2ccc3ccccc3n2)cc1,/,-13.4,/,/,/,/
CCc1ccc(/C=N/NC(=O)c2cc(-c3ccncc3)nc3ccccc23)s1,i,47.0,-3.62,i,/,/
O=[N+]([O-])c1cc(-c2nnc(Nc3ccccc3)c3ccccc23)ccc1N1CCOCC1,i,-1.8,1.03,i,/,/
C/C(=N/NC(=O)c1ccc(Br)s1)c1ccncc1,i,/,0.59,i,/,/
CCN1CCN(CC(=O)Nc2ccc(S(=O)(=O)N3C(C)CCCC3C)cc2)CC1 (stereo unspecified),i,/,0.52,-5.83*,25.4%*,i
O=C(Nc1ccc(S(=O)(=O)NC2=NCCCCC2)cc1)c1ccc(C(F)(F)F)cc1,i,-16.2,1.11,-6.84*,41.4%*,i
Cc1ccc(-c2nnc3n2N=C(c2ccc(Br)cc2)CS3)cc1,i,/,1.41,i,/,/
CCC(=O)N(CCC(c1ccco1)c1ccccc1OC)Cc1cccs1 (stereo unspecified),i,/,-2.93,i,/,/
CC(C)CNS(=O)(=O)c1ccc(CCC(=O)N2CCN(Cc3ccc4c(c3)OCO4)CC2)cc1,i,-1.9,-0.2,-5.55*,61.8%*,i
